# Source: PubChem BioAssay
# SMARCA2 activ: SMARCA2 (BRM) function activators, primary screen, cell-based, luminescence, high throughput; MG213 cells, MMTV-luciferase reporter, dexamethasone, overnight; activation, % at 9.1 µM; actives 1% (n = 370,000); AID 652017, 2013; in the data active = activation above about 7.8%;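 also: 0% = vehicle wells and 100% = reference activator wells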
# esBAF inh: Bmi1 luciferase reporter increase in mESCs, primary screen, esBAF inhibitor project, mouse ES cells, Bmi1 luciferase knock-in, single point; reporter increase, % at 12.5 µM; actives 2% (n = 350,000); 24 h; 100% = twice the neutral-well signal; in the data active = activation above about 40%; inconclusive = no clear call, values can overlap the other calls;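 also: 0% = median of the plate's neutral control wells and 100% = double that signal; a rise in the Bmi1 reporter signal indicates esBAF inhibition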
# HSF1 inhib: HSF1 inhibitors in luciferase reporter cells, primary screen, cell-based, NIH3T3, luminescence; NIH3T3-HGL HSE-luciferase, MG132-induced, luminescence 8 h; hits give low values; actives 0.77% (n = 300,000); activity change, negative = inhibition, % at 7.5 µM (by protocol);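 active = more than half of replicate wells show activity change below -50%, luminescence cut by over half; inconclusive = some wells, but at most half, below -50%; inactive = no replicate well below -50%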;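 also: luciferase reports HSF-1 transcriptional activity via heat shock element; 0% = median of DMSO wells and -100% = zero luminescence signal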
# HSF1 activator: HSF-1 activators, primary screen, NIH3T3-HGL cells, MG132 stress, luminescence, single point. activation, % at 9 µM. actives 1.7% (n = 300,000). NIH3T3-HGL HSF-1 luciferase reporter, 8 h; 100% = twice DMSO control signal;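 active = mean replicate activation of at least 50% with a set share of replicates each reaching 50%; inconclusive = only one of those two conditions met; inactive = mean below 50% and too few replicates reaching it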;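 also: 0% = median of the neutral control wells and 100% = twice that signal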
# Wnt bcat act: Wnt/beta-catenin pathway activators, primary screen, cell-based, plate reader, single point; Wnt/beta-catenin reporter cell assay, activator; activation, % at 9.35 µM; actives 1.2% (n = 300,000); in the data active = activation above about 30%, passing the limit was not always enough; inconclusive = no clear call, values can overlap the other calls;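 also: 0% = neutral control wells and 100% = positive control wells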
# MITF TRPM1 HTS: activators of MITF-driven TRPM1 promoter reporter, primary screen, cell-based, SK-MEL-5, luciferase, single point | SK-MEL-5 TRPM1-promoter luciferase, 24 h; % of positive control, neutral wells = 0 | activation, % at 12.5 µM | actives 0.75% (n = 300,000);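 active = mean activation of at least 80% with every replicate also reaching 80%; inconclusive = mean reaches 80% but some replicate falls short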;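 also: 0% = neutral control wells and 100% = parthenolide positive control wells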
# * hit, by the source's call; ? = inconclusive; . = no result given. An excerpt weighted towards active compounds, which were near 4.3% of everything screened.
SMILES,SMARCA2 activ,esBAF inh,HSF1 inhib,HSF1 activator,Wnt bcat act,MITF TRPM1 HTS
O=C(O)CSc1ncnc2sc(-c3ccccc3)cc12,-3,.,1,6,-1,18
CSc1nc(NCC(C)O)c2c3c(sc2n1)CN(C)CC3 (stereo not given),1,-5,-3,0,1,2
CC(=O)N(C)C[C@@H]1Oc2cc(-c3ccccc3F)ccc2S(=O)(=O)N([C@H](C)CO)C[C@@H]1C,.,3,.,.,.,.
Cc1ccc(C(=O)Nc2ccc(C(=O)/C=C/c3cccs3)cc2)cc1,3,69*,16,19,9,.
COc1ccc(CCNC(=O)CSc2ccc(-c3ccco3)nn2)cc1,-2,.,-69*,-76,-1,-13
COCCNC(=O)C[C@H]1C[C@H]2c3cc(NC(=O)NC4CCCCC4)ccc3O[C@H]2[C@@H](CO)O1,.,1,.,.,.,.
COc1cccc(NC(=O)Nc2ccc(C)c(Cl)c2)c1,2,55*,14,29,12,?
COc1ccc(-c2nnc3c4ccccc4c(C)nn23)cc1,6,72*,-3,22,47*,18
O=C(c1cn(CC2CCCCC2)nn1)N1CCN(c2ccc(F)cc2)CC1,-2,18,9,7,5,5
C[C@@H]1CN([C@H](C)CO)C(=O)Cc2cc(NC(=O)CCC(F)(F)F)ccc2O[C@@H]1CN(C)S(C)(=O)=O,.,-1,.,.,.,.
CCOc1ccc(N(CC(=O)Nc2ccc(C)cc2)S(C)(=O)=O)cc1,1,80*,16,10,17,66
O=C(NNC(=O)c1ccc(NC(=O)c2ccccc2)cc1)c1ccc(F)cc1,-1,-6,-8,10,-1,-8
Cc1noc(C)c1NC(=O)Nc1ccc2c(c1)CC(=O)N([C@H](C)CO)C[C@H](C)[C@@H](CN(C)Cc1ccc(Oc3ccccc3)cc1)O2,.,-1,.,.,.,.
Clc1ccccc1-c1nc2ccccc2[nH]1,4,.,21,.,48*,.
Cc1cccc(C=NOCCc2ccccc2)n1,2,66*,.,.,-1,73
C[C@H](CO)N1C[C@H](C)[C@H](CN(C)S(=O)(=O)c2cccs2)Oc2ncc(/C=C/c3ccccc3)cc2C1=O,.,7,.,.,.,.
COc1ccc(CN(C)C[C@@H]2OCCCC[C@H](C)Oc3ccc(NC(=O)Nc4ccc(C(F)(F)F)cc4)cc3C(=O)N([C@H](C)CO)C[C@H]2C)cc1,.,7,.,.,.,.
Cc1cccc(CS(=O)(=O)c2ncc(Cl)c(C(=O)NCc3ccc4c(c3)OCO4)n2)c1,-10,-40,268,317*,-7,-61
Cc1csc(NC(=O)COc2ccc3c(c2)CCC3)n1,2,64*,.,.,20,78
C[C@@H]1CN([C@@H](C)CO)C(=O)c2cc(NC(=O)C3CCCCC3)ccc2O[C@@H](C)CCCCO[C@@H]1CN(C)S(=O)(=O)c1ccc(Cl)cc1,.,-1,.,.,.,.
Brc1ccccc1-c1nnc(COc2cccc3cccnc23)o1,3,.,3,36,.,7
CNc1ncc(C(=O)c2ccc(Br)cc2)s1,3,33,22,40,-2,70
C/C(=N\NC(=O)c1ccccc1)c1ccccc1Br,7,.,8,5,?,42
CNC(=O)CSc1nc(SC)ns1,5,.,-1,-1,10,-9
Cc1ccc(-c2cc3ccccc3nc2N)cc1,-1,47*,18,31,20,.
SMILES,SMARCA2 activ,esBAF inh,HSF1 inhib,HSF1 activator,Wnt bcat act,MITF TRPM1 HTS
CCCC(=O)Nc1ccc2c(c1)C(=O)N(C)[C@@H]1CC[C@H](CC(=O)NCCCN(C)C)O[C@@H]1CO2,.,5,.,.,.,.
CC(C)(C)S(=O)(=O)c1cnc(-c2ccc(Cl)cc2)nc1N,7,.,32,47,39*,?
COc1ccc(-c2csc(N(CC(C)C)C(=O)c3ccco3)n2)cc1,2,10,2,-7,2,2
C[C@@H]1CCCCO[C@H](CN(C)Cc2ccncc2)[C@@H](C)CN([C@@H](C)CO)C(=O)c2cc(NS(=O)(=O)c3ccc(F)cc3)ccc2O1,.,-3,.,.,.,.
Brc1cccc(-c2nc(-c3ccncc3)no2)c1,7,57*,7,22,-3,69
COC(=O)c1sccc1-c1ccc(C(=O)Nc2cccnc2)o1,2,20,16,32,5,97*
Cc1ccc(/C=N\NC(=O)Cc2noc3ccccc23)cc1,-1,12,-87*,-89,-1,12
Cc1c(N2C(=O)/C(=C/C3CC=CCC3)SC2=S)c(=O)n(-c2ccccc2)n1C (stereo not given),-2,.,22,23,2,.
Cc1ccc(Cc2c(-c3cccc(Br)c3)nc3ccc(Cl)cn23)cc1,2,13,.,.,0,.
COc1ccc(OC)c(CNc2ccc3c(c2)CCC3)c1,-1,46*,-26,-41,0,.
Cc1ccc(NC(=O)C2CCCCC2)c(O)c1,.,.,0,3,.,.
Cc1cccc(NC(=O)c2cccc(NC(=O)Cc3cccs3)c2)c1,3,.,9,6,3,42
COc1ccc(C(=O)Nc2cc3c(cc2Cl)OCCCO3)cc1,5,59*,39,53*,.,77
COC(=O)C1C2C=CC3(CN(C(C)c4ccc(OC)cc4)C(=O)C13)O2 (stereo not given),1,3,1,-14,.,3
CN(C)C(=O)C[C@@H]1CC[C@H](NC(=O)C2CC2)[C@@H](CO)O1,.,2,.,.,.,.
O=C(Cc1ccc2c(c1)CCCC2)Nc1ccc2ccccc2c1,3,.,13,57*,.,8
CCCn1c(-c2ccc[nH]c2=O)nc2ccccc21,-3,-1,-6,2,-1,7
C=CCNc1nc(-c2ccc(Cl)cc2)cs1,3,.,34,?,.,134*
C[C@@H]1CCCCO[C@H](CN(C)S(=O)(=O)c2cccs2)[C@@H](C)CN([C@H](C)CO)C(=O)c2cc(NC(=O)CCCN(C)C)ccc2O1,.,-3,.,.,.,.
Cc1ccc(CSc2ncn(-c3ccccc3)n2)cc1,3,20,22,22,-3,58
COc1ccc(NC(=O)Cc2ccccc2F)cc1S(=O)(=O)N1CCCCC1,0,45*,.,.,4,2
Cc1ccc(C(C)(C)NC(=O)C2CCC(=O)N(C3CCCCCC3)C2)cc1 (stereo not given),5,74*,18,45,-3,70
O=C(Nc1ccccc1[N+](=O)[O-])c1cccc(N2C(=O)CCC2=O)c1,-1,3,18,54*,-1,-6
C[C@@H]1CN([C@@H](C)CO)C(=O)c2cccc(NC(=O)Nc3ccc(F)cc3)c2O[C@@H]1CN(C)C(=O)Nc1ccc(F)cc1,.,-2,.,.,.,.
